Results filed as inconclusive are left out. Active and inactive are the calls of the source. The call rests on the fitted dose curve.
On the % scale 0 is the no-effect control and ±100 the full control effect; potency means the concentration at half of the fitted maximal effect.

Beta-2 adrenergic receptor (Homo sapiens), sequence (P07550 whole entry, looked up): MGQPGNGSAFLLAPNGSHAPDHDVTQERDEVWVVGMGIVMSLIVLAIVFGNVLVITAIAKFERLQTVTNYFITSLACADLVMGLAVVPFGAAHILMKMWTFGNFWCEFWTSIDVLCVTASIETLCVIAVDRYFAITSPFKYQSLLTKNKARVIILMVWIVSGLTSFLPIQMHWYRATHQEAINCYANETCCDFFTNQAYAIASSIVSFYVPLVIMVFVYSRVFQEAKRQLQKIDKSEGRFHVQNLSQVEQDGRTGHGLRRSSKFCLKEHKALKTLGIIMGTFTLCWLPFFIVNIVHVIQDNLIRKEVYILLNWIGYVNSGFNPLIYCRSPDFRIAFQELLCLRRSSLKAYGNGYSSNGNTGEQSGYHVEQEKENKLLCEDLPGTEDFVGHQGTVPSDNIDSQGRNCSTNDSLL

In this test the target is Beta-2 adrenergic receptor (Homo sapiens) (UniProt P07550). Briefly: Adrenergic beta2 receptor (ADRB2) small molecule agonists, cell-based qHTS assay (AID 1963593). Conditions: CHO-ADRB2 cells, cAMP HTRF, 30 min; series mostly up to 92.4 µM; activation: at the top concentration. The text has this:
National Center for Advancing Translational Sciences [NCATS]
Division of Preclinical Innovation [DPI]
U.S. Environmental Protection Agency [EPA]
National Institutes of Environmental Health Sciences [NIEHS]
National Toxicology Program [NTP]
U.S. Food and Drug Administration [FDA]
Beta adrenergic receptors (Beta-ARs) belong to the G-protein coupled receptor (GPCR) superfamily, includes three subtypes - beta1, beta2, and beta3. Beta1-AR is the predominant receptor subtype expressed in the heart, and beta2-AR is expressed in the kidney, lung, blood vessel and in the heart, and beta3 is found in the adipocytes. Beta1 and 2 ARs couple to Gs protein and elevate cyclic adenosine mono phosphate (cAMP), which activates protein kinase A and leads to the downstream signaling responsible for the physiological actions. Beta-AR agonists or antagonists are the most prescribed therapeutic agents for heart failure and asthma, and these were one of the first target receptors for the rational drug design. Tox21 10K compound library was screened using the cAMP-Gs dynamic assay (Cisbio Bioassays, Shelton, CT) to identify agonists/antagonists of the Gs-coupled human adrenergic, beta2 receptor (ADRB2) in the CHO-ADRB2 cell line (Codex BioSolutions, Inc. Gaithersburg, MD), which stably over-expresses ADRB2. The principle of cAMP-Gs dynamic assay is based on HTRF technology, which facilitates the fluorescence resonance energy transfer (FRET) between donor Europium cryptate and acceptor d2-labeled cAMP. The cAMP generated within cells competes with the red acceptor, d2-labled cAMP, for binding to the monoclonal anti-cAMP-cryptate (Europium donor). An increase in intracellular cAMP leads to the disruption of FRET signal, and the signal is inversely proportional to the cAMP concentration. Isoproterenol HCl (Sigma-Aldrich, St. Louis, MO) was used as a positive control in the screening.
Tox21 Assay Protocol Summary:
CHO-ADRB2 cells were dispensed at 1,000/well in 4uL assay medium into white/solid 1536-well plates (Greiner Bio-One North America Inc., Monroe, NC) using a Multidrop Combi dispenser (ThermoFisher Scientific, Waltham, MA). The assay plates were incubated at 37C and 5% CO2 for an overnight (18-20hr). Then positive control and test compounds dissolved in DMSO were transferred to the assay plates at 23nL using a Pintool station (Wako, San Diego, CA). Following the compound and positive control transfer, 1uL stimulation mix containing 100uM IBMX and 25uM Ro-20-1724 was added to each well of the assay plates using BioRAPTR Flying Reagent Dispenser (FRD, Beckman Coulter, Brea, CA). The assay plates were incubated at room temperature for 0.5hr. Then 2.5ul each d2-labled cAMP and anti-cAMP-cryptate solutions were added separately to each well of the assay plates using an FRD and the assay plates were incubated at room temperature for 1hr.
As for `CN(C)c1ccc(C=O)cc1`, the “activation” value was 6.77% (inactive).

Consider `O=C(O)CN(CCN(CC(=O)O)CC(=O)O)CC(=O)O`, for which the activation was 11.4% [at 3.27 µM] (inactive).

In the case of `CC(C)n1nc(-c2cc3cc(O)ccc3[nH]2)c2c(N)ncnc21`, the “activation” value is 3.14% [at 42.5 µM] (inactive).

For `CCCCCCOC(=O)NC(=N)c1ccc(NCc2nc3cc(C(=O)N(CCC(=O)OCC)c4ccccn4)ccc3n2C)cc1`, the “activation” value was 1.52% [at 42.5 µM] (inactive).

For `CCCCCSCCCCC`, the “activation” value is 1.77% (inactive).

On to `CC(=O)Oc1ccc([N+](=O)[O-])cc1CCl`, for which the “activation” value was 11.9% (inactive).

In the case of `N#CCCNCCC#N`, the “activation” value is 1.17% (inactive).

With `C[C@H]1[C@H]2CC[C@H]3[C@@H]4CC=C5C[C@@H](N(C)C)CC[C@]5(C)[C@H]4CC[C@]23CN1C`, the “activation” value is 4.59% [at 42.5 µM] (inactive).

For `Cc1ccccc1Br`, the “activation” value is 0.0014% (inactive).

In the case of `CCCCOC(=O)CC#N`, the “activation” value is 23.7% (inactive).

As for `CC1=C(C(=O)O)N2C(=O)[C@@H](NC(=O)[C@H](N)c3ccccc3)[C@H]2SC1`, the “activation” value was 19% [at 42.5 µM] (inactive).

Regarding `O=C1c2ccccc2C(=O)c2c1ccc(O)c2O`, the “activation” value was -29.8% [at 42.5 µM] (inactive).

`COc1nc(C)nc(Cl)c1NC1=NCCN1`: the “activation” value is 18.5% [at 42.5 µM] (inactive).

Consider `O=S(=O)(O)c1cc(S(=O)(=O)O)c2ccc3c(S(=O)(=O)O)cc(S(=O)(=O)O)c4ccc1c2c43`, for which the activation is -12.6% [at 19 µM] (inactive).

For `c1csc(SSc2cccs2)c1`, the “activation” value is 8.18% (inactive).

For the compound `O=C1CCC(=O)N1Cl`, the “activation” value was 7.78% (inactive).

With `C=CC[N+]1([C@H]2C[C@H]3[C@@H]4CC[C@H]5C[C@H](OC(C)=O)[C@@H](N6CCCCC6)C[C@]5(C)[C@H]4CC[C@]3(C)[C@H]2OC(=O)CC)CCCCC1`, the “activation” value is -3.26% [at 42.5 µM] (inactive).

Consider `CC(=O)N(CC(O)CO)c1c(I)c(C(=O)NCCO)c(I)c(C(=O)NCC(O)CO)c1I` (stereo not given), for which the “activation” value is 13.8% [at 42.5 µM] (inactive).

`SC1CCCC1`: the “activation” value is -18% (inactive).

`CCCCCCCOC(=O)c1ccc(O)cc1`: the “activation” value is 15.7% (inactive).

For the compound `CCCCCCCCC(CO)CCCCCC` (stereo not given), the “activation” value was -16.1% (inactive).

For `Nc1nc(F)nc2c1ncn2[C@@H]1O[C@H](CO)[C@@H](O)[C@@H]1O`, the “activation” value is -13.6% [at 42.5 µM] (inactive).

Turning to `CCCc1ccc(OC)cc1`, the “activation” value is 29.7% (inactive).

Take `C/C(CC(C)C)=N\O`: the “activation” value was -5.68% (inactive).

Regarding `Cc1cc(NC(=O)C(=O)O)cc(C)c1Oc1ccc(O)c2c1CCC2`, the “activation” value is -3.42% (inactive).

As for `CC(C)Cn1cnc2c1c(=O)n(C)c(=O)n2C`, the “activation” value was 29.3% [at 42.5 µM] (inactive).

Consider `O=C(CC(=O)C(F)(F)F)c1ccccc1`, for which the Potency is 13.9 µM (active).

As to `CNC(C)=O`, the “activation” value is 10.9% (inactive).

In the case of `CC(C)[C@H]1CC[C@H](C)C[C@@H]1O`, the “activation” value is 8.45% (inactive).

For `Cc1cccc(C)c1NC(=O)C(C)N` (stereo not given), the “activation” value is -2.68% [at 42.5 µM] (inactive).

For `CCOC(=O)/C=C/c1ccccc1`, the “activation” value was -13.1% (inactive).

On to `CNC(=S)NN`, for which the “activation” value is -9.9% (inactive).

In the case of `COc1cc2c(cc1OC)[C@@H]1CC(=O)[C@@H](CC(C)C)CN1CC2`, the “activation” value is -10.9% [at 42.5 µM] (inactive).

`C[C@@]12CCC[C@H]1[C@@H]1CC[C@H]3C[C@@H](O)CC[C@]3(C)[C@H]1CC2`: the “activation” value was -20.7% [at 42.5 µM] (inactive).

In the case of `Cc1onc(-c2ccccc2)c1-c1ccc(S(N)(=O)=O)cc1`, the “activation” value was -53.2% [at 42.5 µM] (inactive).

On to `CCOCCn1c(N2CCCN(C)CC2)nc2ccccc21`, for which the “activation” value was 2.83% [at 42.5 µM] (inactive).

With `CCC1OCC(COc2ccc(Oc3ccccc3)cc2)O1` (stereo not given), the “activation” value was 7.61% (inactive).

Take `Cc1c(Nc2ncccc2C(=O)O)cccc1C(F)(F)F`: the “activation” value was -9.46% [at 42.5 µM] (inactive).

As for `CCCCCCCC/C=C\CCCCCCCC(=O)N(CCO)CCO`, the “activation” value is 6.29% (inactive).

On to `C=C(C)C(=O)OCCOCCOC(=O)C(=C)C`, for which the “activation” value was -8.82% (inactive).

These data come from PubChem BioAssay (Tox21).
